JMJD2A Tudor inh: qHTS Assay for Inhibitors of JMJD2A-Tudor Domain; Lysine-specific demethylase 4A (Homo sapiens), O75164; AlphaScreen JMJD2A-Tudor / H3K4me3 peptide binding; Potency, µM (doses to about 114 µM), hits mostly inhibitors; actives 4.4% (n = 390,000); AID 504339, 2011; also: nearly all actives have a fitted effect of over 50% in size
Six1-Eya2 inh: qHTS Assay for Inhibitors of the Six1/Eya2 Interaction. Homeobox protein SIX1 (Homo sapiens) + Protein phosphatase EYA2 (Homo sapiens), …. AlphaScreen GST-Six1/His-Eya2 binding, biochemical; stronger effect = lower value. activity change, % (no concentration beside the values). actives 0.56% (n = 360,000). AID 651725, 2012; in the data active = activity change below about -65%; inconclusive = mostly about -30% to -63%
Target sequence (O00167 whole entry, looked up): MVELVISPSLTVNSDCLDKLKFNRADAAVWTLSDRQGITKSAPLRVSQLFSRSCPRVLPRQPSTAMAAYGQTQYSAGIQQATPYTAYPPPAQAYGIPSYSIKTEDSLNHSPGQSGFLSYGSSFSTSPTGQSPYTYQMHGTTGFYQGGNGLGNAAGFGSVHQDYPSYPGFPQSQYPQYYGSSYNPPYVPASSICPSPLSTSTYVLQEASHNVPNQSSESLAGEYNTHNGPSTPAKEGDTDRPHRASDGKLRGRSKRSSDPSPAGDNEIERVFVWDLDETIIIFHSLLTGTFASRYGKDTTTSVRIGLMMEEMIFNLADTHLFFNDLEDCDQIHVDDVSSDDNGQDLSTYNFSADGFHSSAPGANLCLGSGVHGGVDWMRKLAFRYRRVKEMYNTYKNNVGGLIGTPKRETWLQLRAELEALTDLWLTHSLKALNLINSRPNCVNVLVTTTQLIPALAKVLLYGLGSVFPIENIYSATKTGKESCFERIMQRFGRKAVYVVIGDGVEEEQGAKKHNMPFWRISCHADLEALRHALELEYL
Target sequence (Q15475 whole entry, looked up): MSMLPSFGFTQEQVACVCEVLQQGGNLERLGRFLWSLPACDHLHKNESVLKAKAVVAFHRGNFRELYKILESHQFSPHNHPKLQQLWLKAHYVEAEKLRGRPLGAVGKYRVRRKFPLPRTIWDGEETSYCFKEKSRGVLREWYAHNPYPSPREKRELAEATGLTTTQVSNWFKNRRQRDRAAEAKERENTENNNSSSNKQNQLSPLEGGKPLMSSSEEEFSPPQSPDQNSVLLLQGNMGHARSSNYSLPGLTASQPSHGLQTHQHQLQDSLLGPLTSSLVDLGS
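GST-Six1 + His-Eya2 (5X stock: 250/500 nM); Tris pH 8.0, 300 mM NaCl, 0.05% BSA, 0.02% Tween 20; GSH donor/Ni acceptor beads; 1 h 37 °C dark; AlphaScreen readout.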
BAZ2B block: qHTS Assay for Inhibitors of BAZ2B. Bromodomain adjacent to zinc finger domain protein 2B (Homo sapiens), Q9UIF8. AlphaScreen BAZ2B-H3K14Ac peptide displacement. actives 4.4% (n = 360,000). Potency, µM (titrated, usually from 114 µM), hits mostly inhibitors; also: nearly all actives have a fitted effect of over 60% in size
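BAZ2B 50 nM plus b-H3(5-23)K14Ac 50 nM, PBS pH 7.4/0.01% Tween-20, 30 min RT; compound added (max 110 uM), 30 min RT; streptavidin donor/Ni-chelate acceptor beads 10 ug/mL final, 20 min dark; AlphaScreen read.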
CtBP-E1A blk: qHTS Assay for Inhibitors of the CtBP/E1A Interaction | AlphaScreen GST-E1A/His-CtBP binding, 1536-well; stronger effect = lower value | activity change, % (concentration not given with the values) | actives 0.49% (n = 340,000) | AID 651724, 2012; in the data active = activity change below about -65%; inconclusive = mostly about -30% to -63%
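Steps: dispense buffer (Tris pH 8.0, NaCl 300 mM, TCEP 1 mM, BSA, Tween 20); add 5X protein mix (GST-E1A, His-CtBP, 125 nM each); pin 23 nL compound; 2 h at 37 °C, dark; add 5X beads (50 ug/mL); 1 h; read.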
HP1b binding inh: HTS for Inhibitors of HP1-beta Chromodomain Interactions with Methylated Histone Tails; Chromobox protein homolog 1 (Homo sapiens), P83916; AlphaScreen HP1-beta / biotin-H3K9me3 peptide binding; Potency, µM (doses to about 114 µM), actives largely listed as inhibitors; actives 0.56% (n = 390,000); also: nearly all actives have a fitted effect of over 70% in size
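Compound inhibition of the preformed complex between 50 nM HP1-beta and 50 nM biotinylated H3K9me3 peptide was read by AlphaScreen. Buffer was PBS pH 7.4 with 0.01% Tween-20. Incubations ran 30 min at room temperature, with 10 ug/mL donor/acceptor beads.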
G9a inh: qHTS Assay for Inhibitors of Histone Lysine Methyltransferase G9a | Histone-lysine N-methyltransferase EHMT2 (Homo sapiens), Q96KQ7 | G9a H3K9 monomethylation, AlphaScreen, 2 h | Potency, µM (highest dose often 102 µM), most hits filed as inhibitors | actives 8.8% (n = 350,000) | AID 504332, 2011; also: nearly all actives have a fitted effect of over 75% in size
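Signal arises when biotinylated H3K9 peptide, once monomethylated, bridges streptavidin donor and antibody-captured acceptor beads. Enzyme at 20 nM was preincubated 15 min with test compounds; peptide 500 nM and SAM 20 uM then reacted for 2 h.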
Each line names hits and unclear results; the compound was inactive in the other large screens. Sampled rows, rich in hits. Any-hit rate of the full collection: about 10%. Unless noted, calls follow the shape of the dose curve; as a rule, active = well fitted inhibition curve with a large enough effect; inconclusive = small, poorly fitted or top-dose-only effect; inactive = no such curve, though single readings can be large or run the other way.

CCOc1ccc(C2=Cc3cc(OC)c(OC)cc3C(=C(Cl)Cl)O2)cc1	BAZ2B block inconclusive, G9a inh 7.08µM (no result: JMJD2A Tudor inh, Six1-Eya2 inh, CtBP-E1A blk, HP1b binding inh)
Oc1ccccc1CNc1cnc2ccccc2c1	none
O=C(NC1(C(F)(F)F)NC(=O)N(CCc2ccccc2)C1=O)c1ccccc1F (centres undefined)	none (no result: Six1-Eya2 inh, CtBP-E1A blk)
CC(C)(C)C1=CC(=O)C(N2CCOCC2)=CC1=O	BAZ2B block 50.1µM, HP1b binding inh inconclusive, G9a inh inconclusive
CCCOc1ccc(C(=O)NNC(=S)NC(=O)c2ccco2)cc1	HP1b binding inh inconclusive, G9a inh 40µM
O=[N+]([O-])c1ccccc1/C=C\C=N\N1CCN(c2ccccc2)CC1	JMJD2A Tudor inh 10µM, Six1-Eya2 inh -66.5, BAZ2B block 3.98µM, HP1b binding inh inconclusive, G9a inh 11.2µM
CCOC(=O)C1=CCN(S(=O)(=O)c2ccc(C)cc2)C1c1ccc(Br)cc1 (centres undefined)	none (no result: JMJD2A Tudor inh, BAZ2B block, HP1b binding inh, G9a inh)
COc1cccc(/C=N/NC(=O)Cn2cnc3c2c(=O)n(C)c(=O)n3C)c1	JMJD2A Tudor inh 56µM (no result: G9a inh)
CC(=O)c1coc2ccc(OCC(=O)O)cc12	none
O=c1nc(N/N=C/c2c[nH]c3ccccc23)cn[nH]1	Six1-Eya2 inh -78, CtBP-E1A blk -86 (no result: G9a inh)
COCCCNC(=O)c1cc2c(-c3cccc(OC)c3)nn(C)c2s1	CtBP-E1A blk inconclusive
CCCOc1ccc(N2C(=O)CC(N(CCc3ccc(OC)cc3)C(=O)c3cccc(F)c3)C2=O)cc1 (centres undefined)	G9a inh 45µM
Cn1c(N)nc2ccccc2c1=O	none
CC/C(=N/Nc1ccc(Cl)cc1)c1cnnc(SC)n1	JMJD2A Tudor inh inconclusive, G9a inh 5.6µM
COc1cc(C)ccc1OCCOCCOc1ccccc1Br	none (no result: G9a inh)
COc1ccc(C(=O)NC(=S)NNC(=O)c2ccc3ccccc3n2)cc1	JMJD2A Tudor inh 50µM, Six1-Eya2 inh -86, BAZ2B block 79µM, CtBP-E1A blk -82, G9a inh 13µM
O=C1CCC(c2ccc(-n3ccnc3)cc2)=NN1	none (no result: BAZ2B block)
COCCCNC(=O)COc1ccc(Br)cc1Cl	none
COc1ccc(/C=N/N=C/c2ccc(OC)cc2)cc1	none
CCN1/C(=C/c2sc(-c3ccccc3C)c[n+]2C)Sc2ccccc21	JMJD2A Tudor inh inconclusive, G9a inh 11µM
CCOc1ccccc1NC(=O)COC(=O)C1CC(=O)N(c2c(C)cccc2C)C1 (centres undefined)	G9a inh 56µM
CCC(C)CN1C(=O)CN(S(C)(=O)=O)CC1(C)C(=O)Nc1c(C)cccc1C (centres undefined)	none (no result: JMJD2A Tudor inh, BAZ2B block, HP1b binding inh, G9a inh)
COc1ccc(CNc2nc3ccccc3n2Cc2ccc(C)cc2)cc1OC	BAZ2B block inconclusive, G9a inh 79µM
c1ccc(Cn2c(NCc3ccncc3)nc3ccccc32)cc1	none (no result: CtBP-E1A blk)
N#Cc1ccccc1S(=O)(=O)N1CCN(C(=O)c2cc3c(s2)CCC3)CC1	JMJD2A Tudor inh inconclusive, BAZ2B block inconclusive, G9a inh 35µM
CCCOc1ccc(NCC(=O)Nc2ccc(C)cc2C)cc1	JMJD2A Tudor inh inconclusive, BAZ2B block inconclusive, G9a inh 8.91µM
COc1ccc(CNc2cc(-c3cccc(NS(C)(=O)=O)c3)ncn2)c(OC)c1	none (no result: JMJD2A Tudor inh, Six1-Eya2 inh, BAZ2B block, CtBP-E1A blk, HP1b binding inh)
O=C1N(C2CCCC2)C[C@@H]2C[C@@H](c3cccn3-c3ccccn3)N3CCC[C@@]123	none
CN(CC(=O)Nc1ccc2c(c1)CCC2)CC(=O)Nc1ccccc1Br	JMJD2A Tudor inh 14µM (no result: CtBP-E1A blk)
CS(=O)(=O)N(CCC#N)Cc1ccc(/C=C2\C(=O)Nc3ccccc32)o1	G9a inh 45µM
OCC1OC(c2ccc(O)cc2O)C(O)C1O (centres undefined)	none (no result: JMJD2A Tudor inh, BAZ2B block, HP1b binding inh, G9a inh)
CCC(=O)NC(=S)NNC(=O)c1ccc(OC)cc1	JMJD2A Tudor inh 22µM, G9a inh 22µM
Cc1c(N=c2scc(-c3ccccc3)n2CCO)c(=O)n(-c2ccccc2)n1C	G9a inh inconclusive (no result: CtBP-E1A blk)
